This excerpt belongs to a sample that is enriched for hits.
AMA1-RON2 inh: qHTS for Inhibitors of AMA1-RON; Towards Development of Antimalarial Drug Lead: Primary Screen; Plasmodium falciparum AMA1 (3D7) - RON2 peptide interaction; AlphaScreen AMA1-biotinylated RON2 peptide binding; Potency, µM (titrated, usually from 58.2 µM), inactives show top-dose activity change, negative = inhibition, actives largely listed as inhibitors; 360,000 tested, 0.2% active; AID 720542, 2013; active = well fitted inhibition curve with a large enough effect; inconclusive = small, poorly fitted or top-dose-only effect; inactive = no such curve, though single readings can be large or run the other way;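 also: potency is read from the fitted curve at half-maximal effect; 0% = vehicle wells and -100% = peptide control; nearly all actives have a fitted effect of over 45% in size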
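AMA1 (3D7) with his tag at 25 nM final met compounds first, then biotinylated RON2 peptide at 25 nM; detection used donor plus acceptor beads, 10 µg/mL apiece, read by AlphaScreen after 30 min at room temperature.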
LASV entry inh: qHTS for Inhibitors of binding or entry into cells for Lassa Virus; Potency, µM (doses to about 37.9 µM), for inactives: top-dose activity change, negative = inhibition, actives largely listed as inhibitors; 300,000 tested, 1.2% active; Lassa virus pseudotype entry inhibition, cell reporter; calls by dose curve; tested in HEK293 cells; also: potency is read from the fitted curve at half-maximal effect; % is scaled to controls: 0 for no effect and ±100 for the full control effect; nearly all actives have a fitted effect of over 50% in size
Shiga toxin inh: A qHTS for Small Molecule Inhibitors of Shiga Toxin | Vero cells, Shiga toxin protein synthesis inhibition reporter | inhibition, % at 38.7 µM | 290,000 tested, 9.2% active | AID 2315, 2010; in the data active = inhibition mostly above about 28%, no sharp cut-off; inactive = mostly below about 43%; also: 0% is about no effect
Cycloheximide cs: Cycloheximide Counterscreen for Small Molecule Inhibitors of Shiga Toxin | cell reporter, cycloheximide protein synthesis inhibition counterscreen | max response, % | 300,000 tested, 12% active; in the data active = max response mostly above about 13%, no sharp cut-off; inactive = mostly below about 14%; also: read at 38.3 µM for the half of the compounds with a filed dose; 0% is about no effect
MARV entry inh: qHTS for inhibitors of binding or entry into cells for Marburg Virus | Marburg virus pseudotyped entry inhibition, cell reporter | Potency, µM (top dose mostly 37.8 µM), for inactives: at the top dose activity change, negative = inhibition, actives largely listed as inhibitors | 300,000 tested, 1.8% active | AID 540276, 2011; calls by dose curve; tested in HEK293 cells; also: potency is read from the fitted curve at half-maximal effect; % is scaled to controls: 0 for no effect and ±100 for the full control effect
* hit, by the source's call; ? = inconclusive; · = not tested or not shown; + = active, no number; [ ] = dose if it differs, or a comment.

SMILES	AMA1-RON2 inh	LASV entry inh	Shiga toxin inh	Cycloheximide cs	MARV entry inh
O=C(O)c1cccc(N/N=C/c2cccs2)c1	7.5%	5.8µM*	147.0*	83.6*	1.46µM*
Cc1cc(NC(=O)CCC(=O)N(Cc2ccc(F)cc2)C(C(=O)NC2CCCC2)c2ccco2)no1 (stereo not given)	10.0%	-9.3%	-22.7	-2.3	-23.4%[46.1 µM]
COc1ccc(/C=N/NC(=O)c2cc(-c3ccccc3)nc3ccccc23)cc1O	0.8%	-23.2%[46.1 µM]	20.7	11.1	12.6µM*
Clc1ccc(-c2nsc(N3CCOCC3)n2)c(Cl)c1	14.6%	?	72.0*	33.8*	?
COc1cc(Cl)ccc1OCc1cc(C(=O)N(C)Cc2cccc3cnccc23)no1	-6.9%	?	70.4*	61.4*	?
CCCCOc1ccc(C(=O)Nc2cccc(-n3cnnn3)c2)cc1OC	-8.7%	·	14.2	1.2	·
CC1CCCN(C(=O)COC(=O)CNC(=O)c2sc3ccccc3c2Cl)C1 (stereo not given)	-3.1%	·	·	·	·
CCCC(C)c1nnc(NC(=O)CCS(=O)(=O)c2ccccc2)s1 (stereo not given)	-2.8%	·	-13.7	-2.4	7.6%[46.1 µM]
COc1ccc(C2C(C(=O)Nc3ccccc3OC)=C(C)Nc3c(C(=O)Nc4ccccc4)cnn32)c(OC)c1 (stereo not given)	·	8.8%[46.1 µM]	·	·	·
CN(C)CCN(C(=O)c1ccc2ccccc2c1)c1nc2ccc(Br)cc2s1	4.2%	·	44.0	16.4*	·
CCOC(=O)c1c(NC(=O)CN2CCOCC2)sc2c1CC(C)(C)OC2	11.9%	-2.9%	-24.9	-5.5	-18.2%
CC1CN(C2=NC(=O)/C(=C/c3ccncc3)S2)CC(C)O1 (stereo not given)	1.0%	19.9%[46.1 µM]	30.6	10.7	-7.4%[46.1 µM]
CC(C)CN1C(=O)c2ccc(NC(=O)C3CC3)cc2C1=O	4.9%	2.5%[46.1 µM]	-5.8	-4.1	15.7%[46.1 µM]
C/C(=N/Oc1nc(C)cc(C)n1)c1ccc(F)cc1	-0.1%	?	41.0	20.8*	19.6%
Cc1ccc(C(=O)Nc2ccc3c(c2)CCC3)cc1S(=O)(=O)N1CCOCC1	-6.9%	12.5%[46.1 µM]	98.0*	33.5*	?
OC(c1ccc(Cl)c(F)c1)c1ncc(-c2cccc(C(F)(F)F)c2)[nH]1 (stereo not given)	-1.0%	·	·	·	·
CC(C)N1C(=O)CCC1C(=O)NCc1cccs1 (stereo not given)	3.6%	15.2%	72.5	43.5*	21.6%[46.1 µM]
O=C(CN1CCN(Cc2ccccc2)CC1)N/N=C/c1cccnc1	18.8%	·	-12.7	-3.3	·
Cc1ccc(N(C)C(=O)c2cc(S(=O)(=O)N3CCCC3)cn2C)cc1	-3.6%	·	13.9	-2.2	·
O=C(Cc1ccccc1)Nc1cccnc1	-9.0%	12.9%	14.0	5.7	-1.5%[46.1 µM]
CCOC(=O)c1c(N)sc(C(=O)Nc2ccccc2)c1C	-0.6%	·	73.5*	25.7*	·
CCOc1ccc(NC(=O)c2cccs2)c([N+](=O)[O-])c1	-17.4%	?	120.4*	87.4*	?
COc1ccc(-c2nc3ccccc3c(=O)o2)cc1	-26.7%	-14.1%[46.1 µM]	48.4	13.0*	?
CC1=NOC(=O)/C1=C\c1ccc2c(c1)OCO2	-11.5%	21.5%[46.1 µM]	-12.8	2.1	6.6%[46.1 µM]
Cc1ccc(NC(=O)C2CCN(C(=O)c3cnn(-c4ccccc4)c3-n3cccc3)CC2)cc1	·	-5.8%[46.1 µM]	·	·	?
SMILES	AMA1-RON2 inh	LASV entry inh	Shiga toxin inh	Cycloheximide cs	MARV entry inh
CC(C)Cn1c(O)c(/C=C2\C=NN=C2c2ccccc2)sc1=S	-24.7%	12.6µM*	-7.9	-3.9	?
N=c1c2c(n(Cc3ccc(Cl)cc3Cl)c3c1CCC3)CCCC2	36.3%	3.98µM*	-3.5	-2.2	?
COc1ccc(NC(=O)CC2C(=O)N(c3ccc(Cl)cc3)C(=S)N2NC(=O)c2cccc(F)c2)cc1 (stereo not given)	10.4%	?	13.0	16.4*	?
CC(/C=N/NC(=O)NC1CCCCC1)=C\c1ccccc1	-22.9%	·	45.8*	28.0*	?
Cc1cccc(N2CCN(S(=O)(=O)c3ccc(Cl)nc3)CC2C)c1 (stereo not given)	-17.3%	?	·	·	?
COC(c1ccccc1)c1nnc(CCC(=O)N2CCCCCCC2)o1 (stereo not given)	0.0%	10.4%[46.1 µM]	32.7	10.5*	?
CCOC(=O)C1CCN(S(=O)(=O)c2cccc(-c3cn4cccc(C)c4n3)c2)CC1	-15.5%	?	-15.1	1.6	?
O=C(/C=C/c1ccco1)NCC1COc2ccccc2O1 (stereo not given)	-2.1%	-0.3%	39.9	35.6*	2.2%[46.1 µM]
COc1ccc(/C=C/C(=O)NC(C)CCc2ccccc2)cc1OC (stereo not given)	-3.1%	-19.1%	-8.5	-1.8	-2.0%
CN(C)c1nc(N(C)C)nc(N(C#N)CN2C(=O)c3ccccc3S2(=O)=O)n1	16.0%	-4.2%	-16.3	-1.5	11.4%
Cc1c(NC(=O)c2cc3c(s2)-c2ccccc2OC3)cccc1[N+](=O)[O-]	-8.5%	?	10.6	15.7*	?
O=C(Nc1cccnc1)c1ccc(F)cc1	-15.2%	0.0%	-8.4	-3.3	13.6%
COC(=O)c1ccc(Cc2ccc(C(=O)OC)o2)o1	-3.2%	-0.7%	-6.2	-2.3	18.7%
COC(=O)NN=C1CCC(c2ccccc2)CC1 (stereo not given)	14.4%	0.6%[46.1 µM]	30.5*	24.7	1.3%[46.1 µM]
COc1ccc(N2C(=O)c3ccccc3NC2c2ccccc2O)cc1 (stereo not given)	1.6%	·	56.5*	42.6*	·
CCOC(=O)N1CCN(C(=O)/C(=C/c2cccs2)NC(=O)c2ccc(OC)c(OC)c2)CC1	19.6%	·	-8.8	-6.9	?
COc1cc(-c2cc(C(=O)N3CCN(c4ccccn4)CC3)c3ccccc3n2)cc(OC)c1OC	-0.2%	-23.7%	-10.3	1.0	?
CC(C)(C)OC(=O)N1CCC(C(=O)Nc2cccc(C(=O)N3CCCCC3)c2)CC1	-0.4%	?	·	·	·
CC(=Nc1ccccc1C)C1=C(O)CSC1=O	22.0%	12.8%	-6.4	1.5	23.1%
COc1ccc(NC(=O)c2ccc3c(c2)nnn3C2CCCC2)cc1Cl	·	-14.0%[46.1 µM]	·	·	·
OC[C@@H]1CN(Cc2ccc(-c3ccccc3)cc2)C[C@H](n2cnc3c(NCc4ccc(F)cc4)ncnc32)O1	-19.1%	·	·	·	·
CCOc1ccc(-n2c(SCC(=O)Nc3cc(C)ccc3C)nc3c([nH]c4ccccc43)c2=O)cc1	·	25.8%[46.1 µM]	·	·	·
COc1cc(/C=N/Nc2cccc(C)c2)ccc1OC(=O)c1ccco1	-3.9%	-1.4%	19.7	38.6*	0.1%
COc1ccc(C2Nc3ccccc3C(=O)N2c2ccc(F)cc2)cc1CSc1ccccn1 (stereo not given)	0.2%	-29.8%	12.2	14.9*	?
Cc1ccc(OCc2cc(C(=O)NC3CCOC3)no2)cc1C (stereo not given)	1.3%	·	25.2*	20.2*	·
N#CC(C#N)=Cc1cccnc1	14.1%	12.2%	3.6	-1.7	4.6%[46.1 µM]
Cc1ccc(NC(=O)CCN2C(=O)C3C4CCC(C4)C3C2=O)cc1Cl (stereo not given)	-12.9%	2.2%	21.0	25.2*	12.7%
CC(=O)c1ccc(NC(=O)c2ccc(NC(=O)c3ccco3)cc2)cc1	0.0%	6.8%[46.1 µM]	-14.8	-2.9	2.6%[46.1 µM]
COC(=O)C(C(=O)OC)C(C[N+](=O)[O-])c1ccc(OC)c(OC)c1 (stereo not given)	8.3%	-11.8%	-7.8	-3.8	-36.1%
COC(=O)c1c(C)nn(-c2ccc(F)c(Cl)c2)c1-c1cc(C)on1	-1.8%	?	-5.4	1.8	4.47µM*

Bioassay records as filed in PubChem.
